Assays:
Assay in all cases: PBM binding z-score (relative to random genomic background probes); higher = stronger binding; sequences stand for … in GC…GCGATTGACAGCGTAGAATGAAGG
[1] = system: FXR:RXRa (NR concentration 270 nM, RXRa partner concentration 90 nM)
How it was run: (§1)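 Binding z-scores take random background probes as their reference. They come from custom Agilent 4×180K protein-binding microarrays incubated 1 h with ligand-free nuclear receptor dimers, with antibodies against each partner (one per run) detecting binding. Scanned fluorescence was regression-normalized.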

[2] = system: LXRa:RXRa (NR concentration 270 nM, RXRa partner concentration 90 nM)
How it was run: as §1

[3] = system: LXRa homodimer (NR concentration 270 nM)
How it was run: as §1

[4] = system: LXRb:RXRa (NR concentration 270 nM, RXRa partner concentration 90 nM)
How it was run: as §1

[5] = system: LXRb homodimer (NR concentration 270 nM)
How it was run: as §1

[6] = system: PPARa:RXRa (NR concentration 270 nM, RXRa partner concentration 90 nM)
How it was run: as §1

[7] = system: PPARg:RXRa (NR concentration 180 nM, RXRa partner concentration 90 nM)
How it was run: as §1

[8] = system: PPARg:RXRa 270nM:90nM, anti-RXR (NR concentration 270 nM, RXRa partner concentration 90 nM)
How it was run: as §1

[9] = system: PPARg:RXRa 30nM:10nM, anti-RXR (NR concentration 30 nM, RXRa partner concentration 10 nM)
How it was run: as §1

[10] = system: PPARg:RXRa 90nM:30nM, anti-RXR (NR concentration 90 nM, RXRa partner concentration 30 nM)
How it was run: as §1

[11] = system: PPARg:RXRa DBDmut IVT, anti-RXR (DBD mutation: RXRa K156A/R161A, NR concentration 270 nM, RXRa partner concentration 90 nM)
How it was run: as §1

[12] = system: PPARg:RXRa IVT, anti-PPARg (NR concentration 270 nM, RXRa partner concentration 90 nM)
How it was run: as §1

[13] = system: PPARg DBDmut:RXRa IVT, anti-PPARg (DBD mutation: PPARg1 K132A/R137A, NR concentration 270 nM, RXRa partner concentration 90 nM)
How it was run: as §1

[14] = system: PPARg DBDmut IVT, anti-PPARg (DBD mutation: PPARg1 K132A/R137A, NR concentration 270 nM)
How it was run: as §1

[15] = system: PPARg homodimer (NR concentration 180 nM)
How it was run: as §1

[16] = system: PXR:RXRa (NR concentration 270 nM, RXRa partner concentration 90 nM)
How it was run: as §1

[17] = system: PXR homodimer (NR concentration 270 nM)
How it was run: as §1

[18] = system: RARa:RXR (NR concentration 270 nM, RXRa partner concentration 90 nM)
How it was run: as §1

[19] = system: RARa homodimer (NR concentration 270 nM)
How it was run: as §1

[20] = system: RARb:RXRa (NR concentration 270 nM, RXRa partner concentration 90 nM)
How it was run: as §1

Sequence | PBM binding z-score [1] | PBM binding z-score [2] | PBM binding z-score [3] | PBM binding z-score [4] | PBM binding z-score [5] | PBM binding z-score [6] | PBM binding z-score [7] | PBM binding z-score [8] | PBM binding z-score [9] | PBM binding z-score [10] | PBM binding z-score [11] | PBM binding z-score [12] | PBM binding z-score [13] | PBM binding z-score [14] | PBM binding z-score [15] | PBM binding z-score [16] | PBM binding z-score [17] | PBM binding z-score [18] | PBM binding z-score [19] | PBM binding z-score [20]
TCTCGGAGGACACGAAAGGTCAGCGCTCGACATC | 3.42 | 4.26 | 2.8 | 3.54 | -0.162 | 3.88 | 1.58 | 3.31 | 2.59 | 2.86 | 2.02 | 1.8 | -0.121 | 0.158 | 3.31 | 4.36 | 0.337 | 4.86 | 1.84 | 4.42
CGTCCAAGGTCGGCAGGTCAGTGAAAGCGACGTG | 1.48 | 0.7 | -0.723 | 0.338 | -1.39 | 1.95 | -0.15 | 0.764 | -0.459 | -0.168 | -0.305 | 0.214 | -0.718 | -1.66 | 0.288 | 1.23 | -0.703 | 1.88 | -0.686 | 3.17
TCTCGGAGGACATGAAGGTCAGAGCTTTCCAGAG | 0.472 | 1.08 | 0.0663 | 1.15 | -0.779 | 1.77 | 0.175 | 1.63 | 2.55 | 1.8 | 2.01 | 0.772 | -0.736 | -1.67 | 0.875 | 1.77 | 0.899 | 1.69 | 0.0257 | 2.63
CCGACTGGGGCAAGGTTACCGTAACGCACAGCCA | 0.11 | 0.127 | -0.449 | 0.456 | -1.12 | 1.87 | 2.6 | 3.45 | 0.963 | 2.8 | 3.53 | 3.71 | -0.69 | -1 | -0.362 | 0.043 | -0.221 | 0.745 | -0.534 | 1.69
TCGAGTAGGTTCGGGGCATTCAGAATGGCGTCGA | -0.238 | -0.318 | -0.554 | -0.184 | -1.07 | 0.187 | -0.622 | 0.0439 | 0.452 | 0.234 | 0.529 | -0.193 | -0.804 | -0.918 | -0.546 | -0.101 | -0.4 | -0.0228 | -1.08 | 0.221
TCTAGTTGGTCAAAGGTCATACACTCGAAATGCG | 5.83 | 6.03 | 4.66 | 5.62 | 2.02 | 6.59 | 10.8 | 9.47 | 9.65 | 10.2 | 3.45 | 5.82 | 1.78 | 2.27 | 4.5 | 6.04 | 3.03 | 7.27 | 3.78 | 4.73
